Source: PubChem BioAssay (NCI)
Values joined by “and” are separate entries in the source; they are usually repeats but may differ in a detail not shown here. Equal values may be shown once. Compounds without any hit were thinned out: in the full panel of roughly 83,000, 20% have a hit.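 Testing used 96-well plates and a 48-hour single-concentration exposure. Example: -40 means 40% of the starting cells died.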 Active and inactive are the calls of the source. The calls were made as follows: active = growth percent below 10; inactive = the rest.

Columns and labels:
Assay in all cases: NCI-60 one-dose screen, 48 h (100 = growth as untreated, 0 = no growth, -100 = all killed)
Conditions in all cases: 10 µM unless noted
NCI/ADR-RES ovarian = tested on: NCI/ADR-RES ovarian
T-47D breast = tested on: T-47D breast
BT-549 breast = tested on: BT-549 breast
MDA-MB-435 melanoma = tested on: MDA-MB-435 melanoma
SW-620 colon = tested on: SW-620 colon
MCF7 breast = tested on: MCF7 breast
HCT-116 colon = tested on: HCT-116 colon
HCC-2998 colon = tested on: HCC-2998 colon
KM12 colon = tested on: KM12 colon

Measured: growth

c1ccc(CCN2CCCCC2)nc1
inactive: NCI/ADR-RES ovarian 109% | T-47D breast 91.1% | BT-549 breast 99.8% | MDA-MB-435 melanoma 100% | SW-620 colon 112% | MCF7 breast 96.5% | HCT-116 colon 99.9% | HCC-2998 colon 119% | KM12 colon 110%

OCCNC1CCCCC1
inactive: NCI/ADR-RES ovarian 115% | T-47D breast 98.4% | BT-549 breast 113% | MDA-MB-435 melanoma 106% | SW-620 colon 108% | MCF7 breast 101% | HCT-116 colon 94.3% | KM12 colon 107%

COC(=O)C1=CO[C@@H](C)[C@@H]2CN3CCc4c([nH]c5cc(OC)ccc45)[C@@H]3C[C@H]12
inactive: NCI/ADR-RES ovarian 93.8% | T-47D breast 93.2% | BT-549 breast 105% | MDA-MB-435 melanoma 107% | SW-620 colon 99.9% | MCF7 breast 91.1% | HCT-116 colon 103% | KM12 colon 109%

O=S(=O)(F)c1cccc(Cl)c1C[P+](c1ccccc1)(c1ccccc1)c1ccccc1
inactive: NCI/ADR-RES ovarian 109% | T-47D breast 91.9% | BT-549 breast 106% | MDA-MB-435 melanoma 84.4% | SW-620 colon 100% | MCF7 breast 103% | HCT-116 colon 92.4% | HCC-2998 colon 99.4% | KM12 colon 102%

CN(C)c1ccc(N)cc1
inactive: NCI/ADR-RES ovarian 104% and 85.3% | T-47D breast 90.7% and 28.5% | BT-549 breast 107% and 72% | MDA-MB-435 melanoma 107% and 43.4% | SW-620 colon 99.1% and 65.6% | MCF7 breast 87.7% and 30.5% | HCT-116 colon 117% and 14.8% | HCC-2998 colon 106% | KM12 colon 107% and 34.7%

O=[N+]([O-])c1ccc(OCc2ccc(S(=O)(=O)F)c(Cl)c2)c(Cl)c1
inactive: NCI/ADR-RES ovarian 102% | T-47D breast 97% | BT-549 breast 91.6% | MDA-MB-435 melanoma 113% | SW-620 colon 98.8% | MCF7 breast 92.8% | HCT-116 colon 90.1% | HCC-2998 colon 105% | KM12 colon 113%

Cc1cc(N(CCCl)CCCl)ccc1/C=N\NC(=O)c1cccnc1
inactive: NCI/ADR-RES ovarian 81.6% and 82.4% | T-47D breast 57.5% and 60.7% | BT-549 breast 86% and 78.8% | MDA-MB-435 melanoma 91.3% and 88.1% | SW-620 colon 91.4% | MCF7 breast 50.4% and 59.7% | HCT-116 colon 84% and 79.2% | HCC-2998 colon 97.1% and 102% | KM12 colon 104% and 95.1%

COc1ccc(/C=C(/C)[N+](=O)[O-])cc1OC
74.7% (inactive) and 3.26% (active): NCI/ADR-RES ovarian
active: T-47D breast 2.51% and -36.5% | SW-620 colon -71.8% and -74.3% | MCF7 breast -16.3% and 4.76% | HCT-116 colon -69.8% and -100%
inactive: BT-549 breast 60.2% | HCC-2998 colon 35.9% and 59.2% | KM12 colon 49% and 37.1%
14.8% (inactive) and 8.73% (active): MDA-MB-435 melanoma

CC(Oc1ccc(-c2ccccc2)cc1)C(=O)O (stereo not given)
inactive: NCI/ADR-RES ovarian 104% | T-47D breast 98.4% | BT-549 breast 106% | MDA-MB-435 melanoma 102% | SW-620 colon 102% | MCF7 breast 103% | HCT-116 colon 98.5% | KM12 colon 107%

COc1cc2c(c(OC)c1OC)-c1ccc(O)cc1[C@@H](NC(C)=O)CC2
active: BT-549 breast 8.27% | MDA-MB-435 melanoma -27.7% and -47.4% | HCT-116 colon 6.62% and 4.98% | KM12 colon -17.3% and -32.3%
11.1% (inactive) and -2.64% (active): NCI/ADR-RES ovarian
15.1% (inactive) and 6.46% (active): MCF7 breast
11.5% (inactive) and 8.19% (active): HCC-2998 colon
inactive: T-47D breast 56.4% and 64% | SW-620 colon 21.9% and 20.7%

O=[N+]([O-])c1ccc2scc3c4ccccc4nc-3c2c1
inactive: NCI/ADR-RES ovarian 10.7% | BT-549 breast 22.7% | HCC-2998 colon 95.7%
active: T-47D breast -24.3% | MDA-MB-435 melanoma -2.05% | SW-620 colon -76.4% | MCF7 breast -64.6% | HCT-116 colon -98.7% | KM12 colon 1.98%

CN(C)c1ccc([N+](=O)[O-])c([N+](=O)[O-])c1
inactive: NCI/ADR-RES ovarian 104% and 97.9% | T-47D breast 105% and 97.2% | BT-549 breast 90.5% and 105% | MDA-MB-435 melanoma 99% and 97.1% | SW-620 colon 101% and 111% | MCF7 breast 83.6% and 91% | HCT-116 colon 98.2% and 102% | HCC-2998 colon 96.6% and 107% | KM12 colon 109% and 112%
